Rows were chosen to be rich in hits. Some 2.4% of all compounds tested hit in one or more screens of this group.
M1 ag parental: M1 agonist counterscreen hit in parental CHO-K1 cells | activation, % at 3 µM | Fluo-8 calcium fluorescence; scaled to maximal ATP response, vehicle zero | hit rate 0.48% among 360,000; in the data active = activation above about 15%;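 also: untransfected CHO-K1 host cells lacking M1 receptor as counterscreen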
CHRM1 agonist: human M1 muscarinic receptor agonism. AID 588814. CHO-K1 hM1, Fluo-8 calcium fluorescence, agonist mode; 0% DMSO, 100% acetylcholine EC100. P11229. hit rate 0.33% among 360,000. activation, % at 3 µM;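 active = activation above the run's mean compound activation plus 3 SD, cut at about 16% in these data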;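 also: peak over basal fluorescence ratio within a 140 s kinetic read after compound addition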
Target sequence (P11229 whole entry, looked up): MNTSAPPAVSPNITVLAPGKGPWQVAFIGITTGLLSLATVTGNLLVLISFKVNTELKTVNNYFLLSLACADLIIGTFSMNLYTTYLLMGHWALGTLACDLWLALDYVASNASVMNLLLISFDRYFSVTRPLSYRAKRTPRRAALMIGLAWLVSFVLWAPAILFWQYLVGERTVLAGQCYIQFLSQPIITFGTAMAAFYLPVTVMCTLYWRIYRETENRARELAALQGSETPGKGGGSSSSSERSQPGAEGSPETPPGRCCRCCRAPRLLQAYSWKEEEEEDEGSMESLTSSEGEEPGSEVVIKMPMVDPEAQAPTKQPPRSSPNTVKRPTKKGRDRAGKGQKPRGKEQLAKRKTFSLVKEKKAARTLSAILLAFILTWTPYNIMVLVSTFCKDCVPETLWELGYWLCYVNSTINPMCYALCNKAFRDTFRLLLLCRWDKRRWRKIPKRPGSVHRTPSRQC
M1 PAM: potentiates human M1 receptor response to acetylcholine; P11229; CHO-K1 hM1, Fluo-8 calcium fluorescence, ACh EC20; 0% = ACh EC20, 100% = maximal ACh; activation, % at 3 µM; hit rate 0.088% among 360,000; AID 588819; in the data active = activation above about 19%, passing the limit was not always enough
CHO-K1 Ca PAM: counter-screen for M1 PAMs: effect in parental CHO-K1 cells; hit rate 0.02% among 360,000; activation, % at 3 µM; ATP EC20, Fluo-8 calcium fluorescence; 0% at ATP EC20, 100% at ATP max;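 active = activation above the run cutoff, the mean activation of all test compounds plus 3 SD, cut at about 40% in these data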;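 also: peak over basal fluorescence ratio in a 140 s read after ATP addition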
M1 antag: blocks human M1 muscarinic receptor; P11229; CHO-K1 hM1, Fluo-8 calcium fluorescence, ACh EC80 antagonist; inhibition, % at 3 µM; hit rate 1.3% among 360,000; AID 588852;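 active = percent inhibition above its own plate's cutoff, namely the mean of that plate's compound wells plus 3 SD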;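 also: peak over basal fluorescence ratio during 140 s after agonist addition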
CHO-K1 Ca antag: nonselective inhibitor or artifact in parental CHO-K1 cells; ATP-induced calcium, Fluo-8 fluorescence; inhibition, % at 3 µM; hit rate 0.6% among 360,000;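 active = inhibition above a per-plate cutoff, the plate's mean sample inhibition plus 3 SD, cut at about 24% in these data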
Hits are given with their value; i = inactive; nt = not tested or not shown.

SMILES	M1 ag parental	CHRM1 agonist	M1 PAM	CHO-K1 Ca PAM	M1 antag	CHO-K1 Ca antag
CC1CCc2[nH]c3ccc(C(=O)N4CCCC(C(F)(F)F)C4)cc3c2C1 (stereo not drawn)	i	i	i	i	i	i
CN(CC(=O)Nc1cccc(F)c1)CC(=O)Nc1cccc(S(=O)(=O)N(C)c2ccccc2)c1	i	i	i	i	i	i
Cn1c(=O)oc2cc(S(=O)(=O)N3CCCC(C(=O)NCc4ccc5c(c4)OCO5)C3)ccc21 (stereo not drawn)	i	i	i	i	i	i
CN(C)CC1C2CCC(C2)C1O (stereo not drawn)	i	i	i	i	i	i
Cc1cccc(NC(=O)COC(=O)c2ccc(S(=O)(=O)N3CCCCCC3)cc2)c1	i	i	i	i	i	i
COc1cccc(N2C(=NC(=O)COc3ccccc3)SC3CS(=O)(=O)CC32)c1 (stereo not drawn)	i	i	i	i	i	i
CCOC(=O)Cn1c(-c2ccccc2)cc(SC)c(C#N)c1=O	i	i	i	i	51.7	i
CCOC(=O)C1CCCN(CCC(=O)Nc2ccc3c(c2)CCC3)C1 (stereo not drawn)	i	23	i	i	i	i
COc1ccc2oc(=O)c(C(=O)C[n+]3cccc(C)c3)cc2c1	i	i	i	i	31.8	i
CN(C)C(CNC(=O)CCS(=O)(=O)c1ccccc1)c1ccccc1 (stereo not drawn)	i	i	i	i	i	i
O=C(CCS(=O)(=O)c1ccc(Br)cc1)Nc1ccccn1	i	i	i	i	i	24.5
Cc1ccc(S(=O)(=O)Nc2cccc(-n3cnnn3)c2)cc1C	i	i	i	i	i	i
CCOC(=O)c1sc2nc(NC(=O)C(C)(C)C)sc2c1C	i	i	i	i	32	i
O=C(CC1SC(=Nc2ccccc2)N(CCCO)C1=O)Nc1ccc(Cl)cc1 (stereo not drawn)	i	i	i	i	30	i
Cc1cnc(C(=O)OCC(=O)NCc2cccc(Cl)c2)cn1	i	i	i	i	i	i
COc1cc2c(cc1OC)CN(c1nc(CN3CCCCC3)nc3sc4c(c13)CCCC4)CC2	20.1	i	i	i	i	i
Cc1ccc(C(=O)NNC(=S)NC(=O)c2ccccc2)cc1	70	52	i	i	52	27
N#Cc1c(C(F)(F)F)cc(-c2ccco2)nc1SCc1ccncc1	i	i	i	i	i	i
CCCCCCN[C@H]1CCC2C3CC=C4C[C@@H](O)CC[C@]4(C)C3CC[C@@]21C (stereo partly drawn)	i	i	i	i	90	i
O=C(NCCN1CCOCC1)C1CCC(=O)N1Cc1ccccc1Cl (stereo not drawn)	i	i	i	i	i	i
CC(C)(C)c1ccc(NC(=O)Nc2ccc(F)cc2)cc1	16	i	i	i	49	36
CCN(CC1CCCN(CCc2cccc(F)c2)C1)C(=O)c1cc2ccccc2o1 (stereo not drawn)	i	i	i	i	52.8	i
CN(C)C(C)(C)/C=C/C(O)(c1ccccc1)c1ccccc1	i	i	i	i	100.0	i
Cc1ccc(C(=O)OC(C)C(=O)N(C)C2CCCCC2)cc1S(=O)(=O)N1CCCCC1 (stereo not drawn)	i	i	i	i	i	i
Cn1c(=O)oc2cc(S(=O)(=O)N3CCCC(C(=O)NCc4cccs4)C3)ccc21 (stereo not drawn)	i	i	i	i	i	26.6
SMILES	M1 ag parental	CHRM1 agonist	M1 PAM	CHO-K1 Ca PAM	M1 antag	CHO-K1 Ca antag
C=C1C(=O)C=C2CN(C(=O)c3ccccc3)[C@@](Cc3ccc(F)cc3)(C(=O)OC)[C@@H]12	75	72	i	i	103	83
O=C(CSc1ccc2ccccc2c1)Nc1ccncc1	i	i	i	i	31.5	i
Cc1ccc(C)c(N2C(=O)CC(Cc3ccc(Br)cc3)C2=O)c1 (stereo not drawn)	i	i	i	i	i	i
CCCN1CCC(=O)N(CCOc2ccccc2)CC1	i	i	i	i	i	24.2
O=C(c1cc(COc2ccc(F)cc2Cl)on1)N1CCC(c2ccncc2)CC1	i	i	i	i	i	i
CC(=O)Nc1ccc(N2C(=O)c3cccc4c(O)ccc(c34)C2=O)cc1	41	98	i	i	39	i
COc1ccc(CNC(=O)c2sc(=O)n(Cc3ccccc3C)c2C)cc1	17	34	i	i	i	i
COc1ccc(CCNC(=O)CC(c2ccccc2)c2cccc(C)c2O)cc1OC (stereo not drawn)	i	i	i	i	i	i
C/C(=N\OCc1ccc(C#N)cc1)c1ccc(S(=O)(=O)N(C)C)cc1	15	i	i	i	i	i
Cc1ccccc1Cn1c(C)nc2ccc([N+](=O)[O-])cc2c1=O	i	i	i	i	i	i
O=C(CSc1nc(N2CCOCC2)nc(N2CCOCC2)n1)Nc1cccc(C(F)(F)F)c1	i	i	i	i	i	i
CCc1ccc2c(c1)C(c1ccc([N+](=O)[O-])cc1)=NNC(c1ccc(C)cc1)=N2	18	i	i	i	i	i
CN(C)c1ccc(/C=C/c2nc3ccccc3c(=O)n2-c2ccc(C(=O)O)cc2)cc1	17	70	i	i	39	i
COc1cc(C2=NOC(C(=O)NCc3cccs3)C2)cc(OC)c1OC (stereo not drawn)	i	i	i	i	i	i
COc1cc2c(cc1OC)C(c1cc(OC)c(OC)cc1[N+](=O)[O-])N(C(C)=O)CC2 (stereo not drawn)	i	i	i	i	i	i
CCCCNC(=S)Nc1ccc(Cl)cc1	i	i	i	i	i	30.6
C=CCC1c2cccc(C(=O)OC)c2C(=O)N1c1ccccc1 (stereo not drawn)	i	i	i	i	i	24
O=C(Nc1ccc(Cl)cc1)N1CCC(c2nc(-c3ccccc3Cl)no2)CC1	i	i	i	i	20	i
Cc1c(Cl)cccc1NC(=S)N(CCCN1CCOCC1)Cc1ccco1	i	i	i	i	48	i
C/C=C(\C)C(=O)NNC(=O)c1sc(-c2ccccc2)nc1C	i	i	i	i	i	i
COc1ccc(C(CCNCc2ccc(N(C)C)cc2)c2ccccc2)cc1 (stereo not drawn)	22	i	i	i	i	i
C#Cc1cccc(C(=O)N2CCCC(C(=O)c3ccc(OC)cc3C)C2)c1 (stereo not drawn)	i	i	i	i	i	25
O=C(N/N=C/c1ccc(Cl)cc1)c1sccc1OCc1ccc(F)cc1	i	i	i	i	i	i
COc1cccc(N2CCN(c3nc(-c4ccccc4C)cc(=O)[nH]3)CC2)c1	i	i	i	i	i	i
CCOC(=O)C1CCCN(c2ncnc3c2cnn3-c2cccc(C)c2)C1 (stereo not drawn)	i	44.1	i	i	i	i
